According to the antibiotic and cytotoxicity screens of Wong et al. (2023):
Hit rate of the full screen: of about 39,000 compounds, about 3,300 (8.5%) were called active. What follows is part of a selection rich in actives, with near analogues and random picks from the rest.

Test system: HepG2
Assay: cytotoxicity call (relative viability < 0.9)
Conditions: 10 µM

SMILES | cytotoxicity call
O=C(C[C@H]1CC[C@H]2[C@@H](COC[C@H](O)CN2S(=O)(=O)c2ccc(Cl)cc2)O1)N[C@H]1CCN(Cc2ccccc2)C1 | inactive
CC(C)CC#Cc1ccc2c(c1)O[C@H](CN(C)Cc1cncnc1)[C@H](C)CN([C@@H](C)CO)S2(=O)=O | inactive
Cn1cnc(S(=O)(=O)N2C[C@H](O)COC[C@H]3O[C@@H](CC(=O)NCc4cc(F)cc(F)c4)CC[C@@H]32)c1 | inactive
C[C@H]1CN([C@@H](C)CO)C(=O)c2cccc(NS(=O)(=O)c3cccs3)c2O[C@H]1CN(C)S(=O)(=O)c1cn(C)cn1 | inactive
COc1cc(C(=O)OCCCN2CCCN(CCOC(=O)c3cc(OC)c(OC)c(OC)c3)CC2)cc(OC)c1OC | inactive
CCOC(=O)[C@H]1C/C=C/C[C@H](C(=O)OCC)C(=O)O[C@H]2[C@@H](OC)O[C@H](CO)[C@@H](OC(=O)Nc3ccc(OC)cc3)[C@@H]2OC1=O | inactive
C[C@@H]1CCCCO[C@@H](CN(C)C(=O)CCC(F)(F)F)[C@H](C)CN([C@H](C)CO)C(=O)c2cc(NS(=O)(=O)c3cccs3)ccc2O1 | inactive
C[C@H](CO)N1C[C@H](C)[C@@H](CN(C)C(=O)c2ccncc2)OCCCC[C@H](C)Oc2ccc(NS(=O)(=O)c3cn(C)cn3)cc2C1=O | inactive
C[C@H](CO)N1C[C@H](C)[C@H](CN(C)S(=O)(=O)c2ccc(F)cc2)Oc2ccc(NC(=O)Cn3cnnn3)cc2C1=O | inactive
CO[C@H]1CN(C)C(=O)c2cc(NC(=O)C3CC3)ccc2OC[C@H](C)N(C(=O)Cc2ccccn2)C[C@H]1C | inactive
C[C@H]1CCCCO[C@@H](CN(C)C(=O)NC2CCCCC2)[C@@H](C)CN([C@@H](C)CO)C(=O)c2cc(NC(=O)Cc3ccccc3)ccc2O1 | inactive
CCCNC(=O)Nc1ccc2c(c1)C(=O)N(C)C[C@@H](OC)[C@H](C)CN(C(=O)C1CCOCC1)[C@@H](C)CO2 | inactive
C[C@@H]1CN([C@H](C)CO)C(=O)c2cc(NS(=O)(=O)c3ccccc3)ccc2O[C@@H]1CN(C)Cc1ccc(Oc2ccccc2)cc1 | active
Cc1ccc(S(=O)(=O)Nc2ccc3c(c2)C(=O)N([C@@H](C)CO)C[C@@H](C)[C@@H](CN(C)C(=O)Nc2ccccc2)OCCCC[C@@H](C)O3)cc1 | inactive
C=CCCCCCCCCC(=O)Nc1ccccc1C | inactive
CCC1(O)CC2CN(CCc3c([nH]c4ccccc34)C(C(=O)OC)(c3cc4c(cc3OC)N(C=O)C3C(O)(C(=O)OC)C(OC(C)=O)C5(CC)C=CCN6CCC43C65)C2)C1.O=S(=O)(O)O (configuration not stated) | active
O=C1NC(=O)C(c2cnc3ccccn23)=C1c1cn2c3c(cc(F)cc13)CN(C(=O)N1CCCCC1)CC2 | active
CC(C)NC(=O)Nc1ccc2c(c1)CC(=O)N([C@@H](C)CO)C[C@H](C)[C@@H](CN(C)S(=O)(=O)c1ccc(F)cc1)O2 | inactive
N=C(N=C(N)N)Nc1cccc(Cl)c1 | inactive
CC(C)(C)OC(=O)C[C@@H]1CC=CC[C@@H](CC(=O)NCCO)C(=O)N[C@@H](Cc2c[nH]c3ccccc23)COC1=O | inactive
C[C@@H]1CC=CC[C@H](c2cccc(Cl)c2)NC(=O)[C@@H](Cc2ccccc2)N(C)C(=O)c2ccccc2O1 | inactive
C[C@@H]1CCCCO[C@@H](CN(C)C(=O)Nc2ccccc2)[C@H](C)CN([C@@H](C)CO)C(=O)c2cc(NS(=O)(=O)c3ccc(Cl)cc3)ccc2O1 | inactive
Cc1noc(C)c1S(=O)(=O)Nc1ccc2c(c1)CC(=O)N([C@@H](C)CO)C[C@@H](C)[C@H](CN(C)Cc1ccc(Oc3ccccc3)cc1)O2 | inactive
COc1cccc(-c2cnc3c(c2)C(=O)N([C@H](C)CO)C[C@H](C)[C@H](CN(C)S(=O)(=O)c2cccc(F)c2)O3)c1 | inactive

SMILES | cytotoxicity call
Cc1noc(C)c1NC(=O)N[C@@H]1CC[C@H](CC(=O)NCCCN(C)C)O[C@@H]1CO | inactive
COc1ccc(S(=O)(=O)N(C)C[C@@H]2Oc3ccc(NC(=O)NC(C)C)cc3CC(=O)N([C@@H](C)CO)C[C@@H]2C)cc1 | inactive
C1CCC(C(C[C@H]2CCCCN2)C2CCCCC2)CC1 | active
COc1ccc(S(=O)(=O)Nc2ccc3c(c2)CC(=O)N([C@H](C)CO)C[C@@H](C)[C@@H](CN(C)Cc2ccc(Oc4ccccc4)cc2)O3)cc1 | active
C[C@@H]1CCCCO[C@@H](CN(C)C(=O)NC2CCCCC2)[C@@H](C)CN([C@H](C)CO)C(=O)c2cc(NC(=O)c3ccccc3)ccc2O1 | inactive
COc1ccc(NC(=O)Nc2ccc3c(c2)C(=O)N([C@H](C)CO)C[C@H](C)[C@H](CN(C)C(=O)Nc2ccc(C(F)(F)F)cc2)O3)cc1 | inactive
C[C@H](CO)N1C[C@H](C)[C@H](CN(C)S(C)(=O)=O)Oc2cc(C#Cc3ccc(F)cc3)ccc2S1(=O)=O | active
CN1C(=O)c2cc(NC(=O)c3ccc(F)cc3)ccc2OC[C@H]2O[C@H](CC(=O)N3CCOCC3)CC[C@H]21 | inactive
NCC[C@H]1CC[C@H](NC(=O)C2CCCCC2)[C@@H](CO)O1 | inactive
COc1cccc(S(=O)(=O)N(C)C[C@H]2Oc3ncc(C#CCC(C)C)cc3C(=O)N([C@H](C)CO)C[C@@H]2C)c1 | active
C[C@H](CO)N1C[C@H](C)[C@H](CN(C)Cc2ccc(-c3ccccc3)cc2)Oc2ccc(NC(=O)Nc3cccc4ccccc34)cc2C1=O | active
C[C@@H]1CN([C@H](C)CO)C(=O)c2cccc(NS(=O)(=O)c3ccc(F)cc3)c2O[C@H]1CN(C)Cc1ccc(-c2ccccc2)cc1 | active
COc1ccc(CN2C[C@@H](C)[C@@H](OC)CN(C)C(=O)c3cc(NC(=O)c4nc5ccccc5s4)ccc3OC[C@@H]2C)cc1 | inactive
O=C(CCCCCCC(=O)N/N=C/c1cccc(B(O)O)c1)NO | inactive
COc1ccc(NC(=O)Nc2ccc3c(c2)C(=O)N([C@@H](C)CO)C[C@H](C)[C@@H](CN(C)Cc2ccc(C(F)(F)F)cc2)OCCCC[C@H](C)O3)cc1 | inactive
COc1ccc2c3c([nH]c2c1)[C@H](CO)N(C[C@]13CN(CC2CCCCC2)C1)C(=O)Nc1cccc(c1)F | active
Cc1noc(C)c1S(=O)(=O)N(C)C[C@@H]1Oc2ccc(NS(C)(=O)=O)cc2C(=O)N([C@@H](C)CO)C[C@@H]1C | inactive
COc1ccc(CCN(C)CCCOc2ccc(S(=O)(=O)c3c(C(C)C)c4ccccc4n3C)cc2)cc1OC | active
C[C@@H]1CN(S(=O)(=O)N2CCN(C(=O)c3[nH]nc4ccccc34)CC2)C[C@H](C)O1 | inactive
CC(CCC(=O)NCC(=O)O)C1CCC2C3C(O)CC4CC(O)CCC4(C)C3CC(O)C12C (configuration not stated) | inactive
CCOC(=O)Cc1csc(/C(=N/O)C(N)=O)n1 | inactive
Cc1ccc(S(=O)(=O)N(C)C[C@H]2Oc3cc(C#Cc4ccccc4)ccc3S(=O)(=O)N([C@@H](C)CO)C[C@@H]2C)cc1 | inactive
COc1ccc(NC(=O)Nc2ccc3c(c2)C(=O)N([C@@H](C)CO)C[C@H](C)[C@H](CN(C)S(=O)(=O)c2ccc(Cl)cc2)OCCCC[C@@H](C)O3)cc1 | inactive
COc1cccc(-c2ccc3c(c2)O[C@@H](CN(C)C(=O)C2CC2)[C@@H](C)CN([C@H](C)CO)S3(=O)=O)c1 | inactive

SMILES | cytotoxicity call
CC(C)NC(=O)N(C)C[C@@H]1Oc2ccc(NC(=O)Cn3cnnn3)cc2C(=O)N([C@H](C)CO)C[C@H]1C | inactive
CN(C)CCC=C1c2ccccc2Sc2ccc(Cl)cc21.Cl | active
CCCCc1ccc(CC(=O)O)cc1 | active
CN1CCN(C(=O)C[C@H]2CC[C@@H]3[C@H](COC[C@H](O)CN3S(=O)(=O)c3cccc(Cl)c3)O2)CC1 | inactive
CC(=O)NCCCC[C@@H]1NC(=O)[C@@H]2C[C@H](C(=O)NCCCCCCNC(=O)CS)[C@H](c3ccc(O)cc3)N2C1=O | inactive
CC(C)C(=O)Nc1cccc(Cl)c1 | inactive
COc1ccc(C(=O)Nc2cccc(CN3C(=O)[C@]4(O[C@H](CC(=O)N(CCO)Cc5ccccc5)[C@@H]([Si](C)(C)c5ccc(OC)cc5)[C@@H]4C)c4ccccc43)c2)cc1 | active
COCC(=O)N1C[C@H](C)[C@@H](OC)CN(C)C(=O)c2ccc(NC(=O)c3ccc(OC)cc3)cc2OC[C@H]1C | inactive
COc1ccc(CN(C)C[C@H]2OCCCC[C@@H](C)Oc3ccc(NC(=O)C4CCCCC4)cc3C(=O)N([C@H](C)CO)C[C@H]2C)cc1 | inactive
CN(C)C=C(C=[N+](C)C)c1[nH]ncc1N | inactive
CC(C)NC(=O)N(C)C[C@H]1Oc2c(NC(=O)NC3CCCCC3)cccc2C(=O)N([C@H](C)CO)C[C@H]1C | inactive
C[C@H](CO)N1C[C@H](C)[C@H](CN(C)CC2CC2)Oc2c(NS(=O)(=O)c3cccs3)cccc2C1=O | inactive
COc1ccccc1C(=O)Nc1ccc2c(c1)C(=O)N(C)[C@H]1CC[C@H](CC(=O)NCc3ccc(Cl)c(Cl)c3)O[C@@H]1CO2 | active
COC(=O)[C@@H](Cc1ccc(-n2cc(COc3ccccc3/C=C(C)/C=C/C(=O)NO)nn2)cc1)N1CC(/C=C/C2CC2)=C[C@H]1[C@H](O)Cc1ccccc1 | inactive
C[C@@H]1CCCCO[C@@H](CN(C)C(=O)C2CCCCC2)[C@@H](C)CN([C@H](C)CO)C(=O)c2cc(NC(=O)c3ccncc3)ccc2O1 | inactive
Cc1noc(C)c1S(=O)(=O)Nc1ccc2c(c1)CC(=O)N([C@@H](C)CO)C[C@@H](C)[C@@H](CN(C)Cc1ccncc1)O2 | inactive
O/N=C/c1ccc2ccccc2c1 | inactive
C[C@@H]1CN([C@@H](C)CO)C(=O)c2cc(NC(=O)C3CC3)ccc2O[C@@H]1CN(C)Cc1ccc(C(=O)O)cc1 | inactive
C[C@@H]1CN([C@H](C)CO)C(=O)Cc2cc(NC(=O)C3CC3)ccc2O[C@H]1CN(C)Cc1ccc(C(=O)O)cc1 | inactive
C[C@@H]1CCCCO[C@@H](CN(C)Cc2ccc(Cl)c(Cl)c2)[C@H](C)CN([C@@H](C)CO)C(=O)c2cc(NS(C)(=O)=O)ccc2O1 | inactive
CCOc1ccc(-n2c([C@@H](C)N(Cc3cccnc3)C(=O)Cc3ccc(OC(F)(F)F)cc3)nc3ncccc3c2=O)cc1 | inactive
C[C@@H]1CN([C@@H](C)CO)C(=O)Cc2cc(NC(=O)Nc3ccc(F)cc3)ccc2O[C@@H]1CN(C)Cc1ccc(Oc2ccccc2)cc1 | inactive
C[C@H](CO)N1C[C@H](C)[C@@H](CN(C)S(=O)(=O)c2cccs2)Oc2ccc(NS(=O)(=O)c3cn(C)cn3)cc2CC1=O | inactive
C[C@H](CO)N1C[C@H](C)[C@H](CN(C)C(=O)c2ccc(N3CCN(C)CC3)cc2)OCc2cnnn2CCCC1=O | inactive
